In the library only some 3.6% were active in any assay of this set; here they are far more common.
Mtb bLac sens = beta-lactam sensitization of Mtb H37Rv; M. tuberculosis H37Rv growth with meropenem, percent inhibition; inhibition, % at 25 µM; hit rate 0.27% among 330,000; AID 434955; call rule not given here;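 further: growth measured after seven days incubation then overnight dye step; 0% = bacteria only wells and 100% = bacteria with antibiotic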
DUSP3 inh = blocks human VHR1 dual specificity phosphatase; recombinant VHR phosphatase, pNPP absorbance; inhibition, % at 13.3 µM; hit rate 0.52% among 290,000; in the data active means inhibition above about 50%
Target sequence (P51452 whole entry, looked up): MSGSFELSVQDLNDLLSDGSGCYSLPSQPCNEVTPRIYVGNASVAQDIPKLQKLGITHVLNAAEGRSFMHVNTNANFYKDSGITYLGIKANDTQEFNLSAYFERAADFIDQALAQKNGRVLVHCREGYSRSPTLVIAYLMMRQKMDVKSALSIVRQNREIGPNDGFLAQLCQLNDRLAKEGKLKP
FBA Mtb inh = inhibitors of M. tuberculosis fructose-bisphosphate aldolase. purified M. tuberculosis FBA, fluorescence read-out. inhibition, % at 1 µM. hit rate 2.3% among 360,000. AID 588726;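 further: 0% = vehicle and 100% = reference inhibitor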
Target sequence (P9WQA3 whole entry, looked up): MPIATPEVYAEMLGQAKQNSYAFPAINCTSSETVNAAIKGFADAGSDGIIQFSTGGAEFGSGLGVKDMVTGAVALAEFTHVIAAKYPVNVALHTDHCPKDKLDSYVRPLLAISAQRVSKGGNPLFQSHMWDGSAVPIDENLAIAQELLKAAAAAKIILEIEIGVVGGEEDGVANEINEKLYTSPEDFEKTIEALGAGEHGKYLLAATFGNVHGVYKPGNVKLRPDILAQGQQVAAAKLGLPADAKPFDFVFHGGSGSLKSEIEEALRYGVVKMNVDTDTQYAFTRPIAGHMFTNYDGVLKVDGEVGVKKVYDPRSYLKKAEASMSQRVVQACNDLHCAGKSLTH
Mtb hypoxia inh = reduces hypoxia-regulated biosensor signal in M. tuberculosis. M. tuberculosis hypoxia-regulated fluorescent reporter, fluorescence. fluorescence inhibition, % (test concentration not listed). hit rate 0.1% among 300,000. AID 1159583; in the data active means fluorescence inhibition mostly above about 23%, no sharp cut-off; inactive means mostly below about 17%
GDH-TPI counter-1 = inhibits GDH-TPI coupling enzymes, artifact for Mtb FBA screen. GDH-TPI coupled enzyme counterscreen, NADH absorbance. inhibition, % at 4.8 µM. hit rate 1.2% among 360,000. AID 588335; in the data active means inhibition above about 30%;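 further: 0% = DMSO wells and 100% = wells lacking the enzyme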
Mtb FBA inh conf = Mtb FBA inhibition, confirmed | purified M. tuberculosis FBA, fluorescence read-out | inhibition, % at 1 µM | hit rate 78% among 5,600 | AID 651616 | shares compounds with FBA Mtb inh;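 further: 0% = vehicle wells and 100% = reference inhibitor wells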
GDH-TPI counter-2 = inhibits GDH-TPI coupling enzymes, flagging Mtb FBA hits. shares compounds with FBA Mtb inh. GDH-TPI coupled enzyme counterscreen, fluorescence. inhibition, % at 1 µM. hit rate 81% among 5,600. AID 652141; in the data active means inhibition above about 10%
Numbers without * were called inactive; nt = not tested or not shown; + = active, no number. Unless noted, no stated cut-off is given here; in the data, active means inhibition above about 27%; inactive means the rest.

SMILES	Mtb bLac sens	DUSP3 inh	FBA Mtb inh	Mtb hypoxia inh	GDH-TPI counter-1	Mtb FBA inh conf	GDH-TPI counter-2
COc1ccc(C=NOC(=O)c2ccc(Cl)cc2)c(Cl)c1OC	nt	nt	nt	14	nt	nt	nt
CCOc1ccc(N2C(=O)NC(=O)/C(=C\c3ccc(N4CCOCC4)cc3C)C2=O)cc1	-1	13	-4	-2	11	nt	nt
COc1ccc(-c2cc(=Nc3ccc(C)cc3)c3ccccc3o2)cc1	nt	5	29*	3	21	108*	77*
Cn1c(N)c(N=Cc2ccccc2)c(=O)n(C)c1=O	nt	nt	6	11	-9	nt	nt
C=COC(=O)CSc1nc(-c2cccs2)ccc1C#N	95	6	30*	6	16	71*	53*
COc1cc(/C=N\Nc2cc(=O)n(C)c(=O)n2C)ccc1O	-2	-1	0	nt	18	nt	nt
CCOC(=O)C1C2COc3cc(OC)ccc3C2N2C(=O)N(c3cccc(Cl)c3)C(=O)[C@@]12C (stereo not given in full)	nt	nt	nt	13	nt	nt	nt
Cc1ccc(-n2c(=O)c3c(c4cc(C)ccc4n3C)n(CC(=O)NCC3CCCO3)c2=O)cc1 (stereo not given)	nt	nt	63*	nt	16	54*	50*
CCN1CCN(C=Nc2nc3c(s2)CCCC3)CC1	nt	nt	nt	-1	nt	nt	nt
CCCCCCSc1ccc(C2N[C@@](Cc3ccccc3)(C(=O)OC)C3C(=O)N(C)C(=O)C23)cc1OC (stereo not given in full)	nt	nt	nt	-2	nt	nt	nt
CC(=NOCC(=O)NN=Cc1ccccc1O)c1cccs1	nt	nt	nt	3	nt	nt	nt
COc1ccc(C2Nc3ccccc3C(=O)N2NS(C)(=O)=O)c(OC)c1 (stereo not given)	-2	27	28*	2	4	12	1
Nc1cc2nn(-c3ccccc3)nc2cc1Cl	nt	16	36*	7	8	109*	88*
Cc1noc(/C=C/N(C)C)c1S(=O)(=O)N1CCC(C(=O)Nc2ccc(Cl)cc2)CC1	-4	17	0	-13	28	nt	nt
O=C1OCC2=C1C(c1ccc(F)cc1)c1cc3c(cc1N2)OCO3 (stereo not given)	nt	-2	27*	3	7	133*	142*
CC(=O)c1cccc(OC(=O)C2=CC=CN3CCS(=O)(=O)N=C23)c1	-1	nt	44*	6	12	146*	152*
COC(=O)C1=CN(Cc2ccc(OC)c(OC)c2)C=C(C(=O)OC)C1c1ccc(F)cc1	-24	17	97*	nt	24	+	142*
CCc1ccc(NC(=O)NNC(=O)c2cc3ccccc3cc2O)cc1	-8	28	4	-5	13	nt	nt
CCOc1ccc2[nH]c3c(NCCc4ccc(OC)c(OC)c4)ncnc3c2c1	7	16	32*	4	16	181*	147*
CC(C)=CCOc1ccc2ccc(=O)oc2c1	-6	-24	65*	nt	8	60*	50*
COc1ccc2nc(-c3ccccc3)cc(C(=O)OCC(=O)N3CC(C)OC(C)C3)c2c1 (stereo not given)	65	nt	110*	2	10	38*	30*
Cc1ccc(-c2nc3ncccc3o2)cc1NC(=O)C(C)(C)C	8	13	30*	15	4	26	22*
c1ccc2nc3[nH]cnc3nc2c1	-1	12	42*	-1	21	154*	101*
Cc1cc(NC(=O)c2coc(=O)c(Br)c2)ccc1C(C)C	-1	24	49*	-4	12	+	+
N#CC(=Cc1ccc(N2CCOCC2)o1)C(=O)N1CCOCC1	nt	nt	nt	26	nt	nt	nt
SMILES	Mtb bLac sens	DUSP3 inh	FBA Mtb inh	Mtb hypoxia inh	GDH-TPI counter-1	Mtb FBA inh conf	GDH-TPI counter-2
Cc1ccc(NC(=O)c2sc3nc(N4CCOCC4)c4c(c3c2N)CCCC4)cc1	nt	nt	7	nt	12	nt	nt
C#CCOCCOCCOCCNc1nc(N2CCN(C(=O)CCCCCCCCCCNC(=O)C(CCSC)n3cc(CCO)nn3)CC2)nc(N2CCN(C(=O)CCCCCCCCCCNC(=O)C(CCSC)n3cc(CCO)nn3)CC2)n1 (stereo not given)	nt	nt	nt	0	nt	nt	nt
COc1cccc(CNC(=S)Nc2ccc3c(c2)c(=O)n(C)n3Cc2ccc(F)cc2)c1	nt	nt	29*	nt	3	130*	94*
Cc1cccn2c(=O)c3cc(C(=O)O)n(C)c3nc12	-6	10	81*	nt	25	80*	58*
O=C(O)CCn1c(-c2ccccc2)cc2ccccc21	-7	-18	58*	-8	-5	25	16*
Cc1ccc(C(=O)OCC(=O)NCCc2ccc(S(N)(=O)=O)cc2)o1	-5	nt	-1	10	1	nt	nt
CC1CN(C(C)CO)C(=O)c2cc(NS(=O)(=O)c3cccs3)ccc2OC1CN(C)Cc1ccc(C(F)(F)F)cc1 (stereo not given)	nt	nt	nt	13	nt	nt	nt
N#Cc1nc(-c2ccccc2Cl)oc1NCC1CCCO1 (stereo not given)	1	38	19	17	28	nt	nt
COc1ccc(C=Nn2cnnc2SCc2ccc(OC)cc2)cc1	nt	nt	nt	-1	nt	nt	nt
COc1ccc(CCNC(=O)c2cc3c(=O)n4cccc(C)c4nc3n(Cc3ccco3)c2=N)cc1OC	8	-7	10	nt	12	nt	nt
COc1ccc(-c2ccc(C(=O)NCc3ccc(F)c(F)c3)c3occc23)c(C)c1	nt	nt	10	nt	4	nt	nt
CC(C)(O)[C@H](O)COc1c2occc2cc2ccc(=O)oc12	-9	24	5	nt	8	nt	nt
O=C(COC(=O)c1ccccc1NCCO)NCc1cccs1	-5	nt	66*	7	3	20	24*
CCN(CC)CCn1c2ccccc2c2cnc(N)c(C#N)c21	12	14	29*	nt	5	+	180*
Cc1ccc(S(=O)(=O)c2cc3c(=O)n4ccccc4nc3n(Cc3ccco3)c2=N)cc1	-12	6	87*	-6	35*	+	+
Cc1ccc(-c2cc3nc(-c4ccccc4)cc(N4CCC5(CC4)OCCO5)n3n2)cc1	4	26	33*	nt	16	+	+
N#Cc1c(N)n(CCNC(=O)c2ccccc2)c2nc3ccccc3nc12	3	-8	98*	2	0	+	+
FC(F)(F)c1cc(-c2cccs2)nc2cc(-c3ccccc3)nn12	-3	-5	4	6	13	nt	nt
CCOC(=O)c1cc(-c2ccc(Cl)cc2)nc2c1c(=O)[nH]c(=O)n2CCOC	-5	-6	53*	16	7	68*	46*
Cn1c(-c2ccc(CN3CCCCC3)o2)nc2ccccc21	0	7	33*	nt	4	20	12*
COc1ccc(C(=O)N/N=C/c2cc3ccccc3[nH]c2=O)cc1	12	22	40*	nt	50*	126*	106*
Brc1ccc(CN2CCC3C=CCc4cccc(c43)C2)cc1 (stereo not given)	nt	nt	nt	-2	nt	nt	nt
